Rac1 mut GTP: modulators of GTP binding to human Rac1 activated mutant | P63000 | GST-Rac1 activated beads, fluorescent GTP binding, flow cytometry; actives lie on both sides; 100% means binding = to untreated wells | percent activity (GTP binding), % at 10 µM | hit rate 0.11% among 190,000 | AID 764;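 active = GTP binding at least 20 percentage points away from the 100% baseline, in either direction, so actives lie on both sides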
Rac1 wt GTP bind: alters GTP binding to wildtype human Rac1; hit rate 0.27% among 190,000; P63000; GTP binding activity (% of control), % at 10 µM; GST-Rac1 beads, fluorescent GTP binding, flow cytometry; actives lie on both sides; 0 = cold GTP competed, 100 = untreated; AID 757;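 active = GTP binding activity at least 20 points away from the 100% control level, either lower or higher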
Rab2 wt GTP: changes GTP binding to wildtype dog Rab2A, up or down; P61105; GST-Rab2 wt beads, Bodipy-GTP binding, flow cytometry; GTP binding activity, % at 10 µM; hit rate 0.19% among 190,000; AID 760;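 active = GTP binding activity at least 20 points away from 100%, either lowered or raised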
Cdc42 wt GTP: human Cdc42 wildtype GTP binding change, either direction. percent activity (GTP binding), % at 10 µM. GST-Cdc42 beads, Bodipy-GTP binding, flow cytometry; actives lie on both sides. hit rate 0.2% among 190,000. P60953;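 active = percent activity GTP binding at least 20 points away from the 100% baseline, either down as inhibitor or up as activator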;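 note: median bead fluorescence of bound Bodipy-FL-GTP at 100 nM; below 100% means less GTP binding so inhibitor and above means activator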
Target sequence (P60953 whole entry, looked up): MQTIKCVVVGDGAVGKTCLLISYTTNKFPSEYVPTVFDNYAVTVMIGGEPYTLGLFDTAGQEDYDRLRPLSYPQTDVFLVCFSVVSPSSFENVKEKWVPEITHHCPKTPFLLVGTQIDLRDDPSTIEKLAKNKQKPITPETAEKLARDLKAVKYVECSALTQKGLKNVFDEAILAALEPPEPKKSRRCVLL
Rab7 wt GTP bind: dog Rab7 wildtype GTP binding, inhibitors and activators; GST-Rab7 beads, fluorescent GTP binding, flow cytometry; actives lie on both sides; untreated = 100%, excess cold GTP = 0%; GTP binding activity (percent of control), % at 10 µM; hit rate 0.055% among 190,000; AID 758;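 active = fluorescent GTP binding to Rab7 beads changed by at least 20 points from the 100% baseline, either direction, mostly lower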;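 note: median green fluorescence of bound Bodipy-FL-GTP per Rab7 bead population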
HRas wt GTP bind: changes GTP binding to wildtype human HRas; P01112; GST-Ras wt beads, Bodipy-FL-GTP binding, flow cytometry; actives lie on both sides; GTP binding activity, % at 10 µM; hit rate 0.14% among 190,000;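 active = GTP binding activity at least 20% away from the 100% baseline, either lowered as inhibitor or raised as activator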
Target sequence (P01112 whole entry, looked up): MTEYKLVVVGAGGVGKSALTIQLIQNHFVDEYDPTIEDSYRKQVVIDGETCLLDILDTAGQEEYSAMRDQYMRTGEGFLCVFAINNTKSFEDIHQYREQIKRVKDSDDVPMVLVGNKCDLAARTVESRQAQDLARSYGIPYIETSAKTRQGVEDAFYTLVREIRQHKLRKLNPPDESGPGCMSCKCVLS
A number is an active result; n = inactive; [ ] = another dose, or the depositor's remark. This is a sample that favours compounds with a hit; in the whole collection about 0.4% have one here.

SMILES	Rac1 mut GTP	Rac1 wt GTP bind	Rab2 wt GTP	Cdc42 wt GTP	Rab7 wt GTP bind	HRas wt GTP bind
Cc1csc(NC(=O)c2cc(=O)[nH]c3ccc(S(=O)(=O)N4CCOCC4)cc23)n1	n	75	79	n	n	n
CNc1ncc(C(=O)c2ccc(Br)cc2)s1	n	121[activator]	n	n	n	n
COc1cc(/C=C2/C(C)=C(C#N)c3nc(N)c(C#N)c(C)c32)ccc1OCC(=O)O	n	n	n	n	n	n
CC(C)Cc1csc(NC(=O)c2ccccc2Cl)c1C(=O)O	n	79	n	78	n	n
COCc1cc(C)nc(N/N=C/c2ccc(-c3ccc(C(=O)O)c(Cl)c3)o2)c1C#N	n	67	77	73	n	78
Cc1cc(-c2nnc3n2N=C(c2ccc(-c4ccccc4)cc2)CS3)n[nH]1	n	75	79	76	n	78
CC1(C)Cc2c(sc(NC(=O)c3ccccc3Cl)c2C(=O)O)CO1	n	n	n	n	n	n
CCOc1cc(/C=C2\SC(=O)N=C2N)ccc1O	n	77	n	n	n	n
Cc1cccc(-c2nnc3n2N=C(c2ccccc2)CS3)c1	n	n	n	n	n	n
Cc1cc(C)cc(C(=O)NCC(=O)OC(C)C(=O)N(C)c2ccccc2)c1 (centres undefined)	n	n	n	n	n	n
O=C(NC1CCCCC1)c1cc([N+](=O)[O-])[nH]n1	n	127[activator]	n	n	n	n
Cc1cccc(OCC(=O)N/N=C/c2ccc3c(c2)OCO3)c1	78	n	n	77	n	n
O=C1NN=C(c2ccc(Br)cc2)CC1c1ccc(Cl)cc1 (centres undefined)	n	n	n	n	n	n
O=C(c1ccccc1SCc1ccccc1)N1CCOCC1	n	n	n	n	n	n
CCn1c(O)c(/C=C/C=C/C=Nc2ccccc2)sc1=S	n	n	n	n	n	n
Cc1ccc2nc3ccc(N4CCCC4)nn3c(=O)c2c1	n	n	n	n	n	n
Cc1cc(C)cc(-n2ccnc2SCC(=O)O)c1	n	n	n	n	n	n
COc1ccc(NC(=S)Nn2cnnc2)cc1OC	n	n	n	n	n	n
CN(C)C1(CNC(=S)Nc2ccccc2C(F)(F)F)CCCCC1	n	n	n	n	n	n
CCOC(=O)C1(CCc2ccccc2)CCN(C(=O)CN2C(=O)CSC2=O)CC1	n	n	n	n	n	n
C(#Cc1ccccc1)C[N+]1(CC#Cc2ccccc2)CCCC1	n	n	n	n	n	n
N#Cc1c(=O)c2nc(NCCCO)ncc2n2c(=O)c3ccccc3[nH]c12	n	n	n	n	n	n
Cc1ccccc1OCCn1cc(C(=O)O)c2ccccc21	128[activator]	151[activator]	126[activator]	123[activator]	122[activator]	124[activator]
Cc1ccc(S(=O)(=O)NCCCCCC(=O)Nc2c(C)n(C)n(-c3ccccc3)c2=O)cc1	n	n	n	n	n	n
COc1ccc(-n2c(=S)[nH]c3c(oc4ccccc43)c2=O)cc1	n	n	n	n	n	n
SMILES	Rac1 mut GTP	Rac1 wt GTP bind	Rab2 wt GTP	Cdc42 wt GTP	Rab7 wt GTP bind	HRas wt GTP bind
S=c1[nH]c2ccccc2o1	n	n	n	n	n	n
COc1ccc(/C=C2/N=C(SCC(=O)Nc3cc(C)on3)N(c3ccccc3)C2=O)cc1	n	77	n	n	n	n
O=c1c2ccccc2nc2ccc(NCc3ccco3)nn12	n	n	79.0	n	n	n
CCn1cc(C(=O)OCC(=O)c2cc(C)n(-c3ccccc3)c2C)c(=O)c2ccc(C)nc21	n	n	n	n	n	n
Cc1ccc(CSc2nnc(-c3ccccc3N)c(=O)[nH]2)cc1	n	120[activator]	n	n	n	n
Cc1ccc(C)c(OCCn2cc(C(=O)O)c3ccccc32)c1	136[activator]	170[activator]	138[activator]	140[activator]	136[activator]	129[activator]
Cn1nc([N+](=O)[O-])c(C(C#N)c2ccccn2)c(Cl)c1=O (centres undefined)	61	n	n	79	n	n
Cc1oc2c(O)c(O)ccc2c(=O)c1-c1cnn(-c2ccccc2)c1	n	n	n	n	n	n
CN(C)S(=O)(=O)c1cccc(NC(=O)c2cc3c(=O)n4ccccc4nc3s2)c1	n	n	n	n	n	n
Cc1ccc(S(=O)(=O)/N=C(\N)Nc2nc(C)c3ccccc3n2)cc1	n	n	n	n	n	n
COc1ccc(-c2csc(NC(=O)Cc3cccc4ccccc34)c2C(=O)O)cc1	n	70.0	75.0	76.0	n	78.0
N/C(=N\OC(=O)Oc1ccccc1)c1cccc([N+](=O)[O-])c1	n	n	n	n	n	n
NS(=O)(=O)c1ccc(Nc2nc(-c3ccc(O)cc3O)cs2)cc1	n	78.0	77.0	77.0	n	78.0
COc1ccc(CCNC(=O)NC2CCCCC2)cc1OC	n	n	n	n	n	n
O=C(CSc1ncnc2sc(-c3ccccc3)cc12)NC1CCS(=O)(=O)C1 (centres undefined)	n	n	n	n	n	n
OC(c1cccc(OCc2ccccc2)c1)c1nnc(-c2ccccc2)o1 (centres undefined)	n	n	n	n	n	n
CCCc1cc(NCc2ccccn2)n2c(nc3ccccc32)c1C#N	n	75	n	n	n	n
CCOC(=O)COc1ccc(C(=O)CC)cc1OC	n	n	n	n	n	n
O=C(CCl)Nc1cccn2ncnc12	n	120[activator]	n	n	n	n
Cn1c(SCc2nnc(-c3ccccc3)o2)nc2ccccc21	n	n	n	n	n	n
COc1cc(/C=N/NC(=O)c2cc3ccccc3cc2O)ccc1OCCN1CCCCC1	76	n	n	n	n	n
S=c1[nH]nc(-c2ccco2)n1-c1ccc(Cl)cc1	78	n	n	n	n	n
COC(=O)c1ncn(C2OC(COC(C)=O)C(OC(C)=O)C2OC(C)=O)n1 (centres undefined)	n	n	n	n	n	n
O=C(O)c1ccccc1OCCOc1ccccc1	132[activator]	157[activator]	130[activator]	138[activator]	123[activator]	123[activator]
COC(=O)c1ccc(COc2ccc(/C=C(\C#N)c3nc4ccccc4[nH]3)cc2OC)o1	n	n	n	n	n	n
COc1ccc(/C=C2\CCCC3C2=NN(C(=O)c2scnc2C)C3c2ccc(OC)c(OC)c2)cc1OC (centres undefined)	n	n	66	66	n	67
